Reference: the supplement of paper PMC6555819

Columns and labels:
Assay in all cases: PBM binding z-score (relative to random genomic background probes); higher = stronger binding; sequences stand for … in GC…GCGATTGACAGCGTAGAATGAAGG
[1] = tested on: FXR:RXRa (NR concentration 270 nM, RXRa partner concentration 90 nM)
In short: (§1)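 Custom Agilent 4×180K protein-binding microarrays carried double-stranded probes, each with a 34-nt variable region. These regions held direct-repeat seeds, single-nucleotide variants, half-site ablations and random human genomic background sequences. Ligand-free nuclear receptor dimers were incubated on the arrays for 1 h, antibodies against each partner (one per run) detected binding, and scanned fluorescence was regression-normalized. Binding z-scores take the random background probes as reference.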

[2] = tested on: LXRa:RXRa (NR concentration 270 nM, RXRa partner concentration 90 nM)
In short: as §1

[3] = tested on: LXRa homodimer (NR concentration 270 nM)
In short: as §1

[4] = tested on: LXRb:RXRa (NR concentration 270 nM, RXRa partner concentration 90 nM)
In short: as §1

[5] = tested on: LXRb homodimer (NR concentration 270 nM)
In short: as §1

[6] = tested on: PPARa:RXRa (NR concentration 270 nM, RXRa partner concentration 90 nM)
In short: as §1

[7] = tested on: PPARg:RXRa (NR concentration 180 nM, RXRa partner concentration 90 nM)
In short: as §1

[8] = tested on: PPARg:RXRa 270nM:90nM, anti-RXR (NR concentration 270 nM, RXRa partner concentration 90 nM)
In short: as §1

[9] = tested on: PPARg:RXRa 30nM:10nM, anti-RXR (NR concentration 30 nM, RXRa partner concentration 10 nM)
In short: as §1

[10] = tested on: PPARg:RXRa 90nM:30nM, anti-RXR (NR concentration 90 nM, RXRa partner concentration 30 nM)
In short: as §1

[11] = tested on: PPARg:RXRa DBDmut IVT, anti-RXR (DBD mutation: RXRa K156A/R161A, NR concentration 270 nM, RXRa partner concentration 90 nM)
In short: as §1

[12] = tested on: PPARg:RXRa IVT, anti-PPARg (NR concentration 270 nM, RXRa partner concentration 90 nM)
In short: as §1

[13] = tested on: PPARg DBDmut:RXRa IVT, anti-PPARg (DBD mutation: PPARg1 K132A/R137A, NR concentration 270 nM, RXRa partner concentration 90 nM)
In short: as §1

[14] = tested on: PPARg DBDmut IVT, anti-PPARg (DBD mutation: PPARg1 K132A/R137A, NR concentration 270 nM)
In short: as §1

[15] = tested on: PPARg homodimer (NR concentration 180 nM)
In short: as §1

[16] = tested on: PXR:RXRa (NR concentration 270 nM, RXRa partner concentration 90 nM)
In short: as §1

[17] = tested on: PXR homodimer (NR concentration 270 nM)
In short: as §1

[18] = tested on: RARa:RXR (NR concentration 270 nM, RXRa partner concentration 90 nM)
In short: as §1

[19] = tested on: RARa homodimer (NR concentration 270 nM)
In short: as §1

[20] = tested on: RARb:RXRa (NR concentration 270 nM, RXRa partner concentration 90 nM)
In short: as §1

Row | Sequence | PBM binding z-score [1] | PBM binding z-score [2] | PBM binding z-score [3] | PBM binding z-score [4] | PBM binding z-score [5] | PBM binding z-score [6] | PBM binding z-score [7] | PBM binding z-score [8] | PBM binding z-score [9] | PBM binding z-score [10] | PBM binding z-score [11] | PBM binding z-score [12] | PBM binding z-score [13] | PBM binding z-score [14] | PBM binding z-score [15] | PBM binding z-score [16] | PBM binding z-score [17] | PBM binding z-score [18] | PBM binding z-score [19] | PBM binding z-score [20]
1 | ATCCAAAGGTCGACGAGGTGAGTATACACCGTTT | 5.35 | 3.7 | 0.198 | 3.13 | 0.235 | 4.5 | 4.29 | 4.16 | 1.4 | 3.03 | 0.48 | 2.51 | 0.787 | 0.209 | 1.99 | 3.05 | 0.52 | 3.62 | 0.92 | 4.07
2 | TTACCAAGGTGAGCTGAGGTTGTTGATCCAACTC | 0.871 | -0.206 | -0.484 | -0.269 | -1.04 | 0.271 | -0.354 | 0.187 | -0.357 | -0.0442 | 1.22 | 1.51 | -0.399 | -0.245 | -0.248 | 2.03 | -0.915 | 0.168 | -0.951 | 0.78
3 | AGAACGAGGGCACTGAGTTGATAGCACGGGTGGC | 0.0718 | -0.082 | -0.301 | -0.236 | -0.887 | 1.52 | 1.5 | 1.04 | 0.0133 | 0.347 | 3.56 | 2.9 | 0.453 | 0.196 | 0.00559 | 1.21 | 4.15 | 0.453 | -0.261 | 2.09
4 | ATACCAAGGTGATCGTGAGGTCGTTGAAACTAAC | 2.15 | 1.49 | 0.854 | 1.6 | 0.171 | 2.03 | 0.268 | 0.273 | -0.226 | 0.172 | 0.647 | 1.34 | 0.138 | 0.0797 | 1.05 | 3.33 | 1.61 | 2.57 | 0.829 | 1.7
5 | TAGCCTAGGTCATGCGGGCCAGTCTAGTGTCGGC | 3.89 | 3.03 | -0.0115 | 1.36 | -0.0777 | 3.43 | 2 | 2.23 | -0.051 | 0.877 | 1.3 | 2.93 | 0.182 | 0.146 | 0.871 | 1.4 | -0.585 | 2.48 | -0.19 | 3.86
6 | CCGAGTAGGTTATGGGTCATTCAGGCAACGGTGA | 2.41 | 2.13 | 0.794 | 2.57 | 0.212 | 4.37 | 7.07 | 6.9 | 5.78 | 6.93 | 3.95 | 4.54 | -0.0117 | -0.483 | 1.77 | 2.17 | 0.442 | 3.06 | 1.09 | 2.3
7 | ATCTCTAGGTAACCAAGTTCCGTGAATGCCGAAC | -0.0612 | 0.165 | 0.165 | 0.157 | 0.617 | 0.45 | 0.308 | 0.331 | -0.073 | 0.181 | 3.6 | 2.9 | 0.664 | 0.557 | 0.453 | 0.03 | 0.0548 | 0.264 | 0.19 | 0.435
